Assay results published in PMC5540273 (PLoS ONE, 2017).

Columns and labels:
Conditions in all cases: concentration: 1 μM,replicates: in singlicate; n = 1
CDC2L2 = test system: CDC2L2
CDC2L5 = test system: T1, CDC2L5
T1 construct: gene CDK13

CDK11 = test system: T2, CDK11
T2 construct: gene CDK19

CDK2 = test system: CDK2
CDK3 = test system: CDK3
CDK4-cyclinD1 = test system: CDK4-cyclinD1
CDK4-cyclinD3 = test system: CDK4-cyclinD3
CDK4 = test system: CDK4
CDK5 = test system: CDK5
CDK7 = test system: CDK7
CDK8 = test system: CDK8
CDK9 = test system: CDK9
CDKL1 = test system: CDKL1
CDKL2 = test system: CDKL2
CDKL3 = test system: CDKL3
CDKL5 = test system: CDKL5
CHEK1 = test system: CHEK1
CHEK2 = test system: CHEK2
CIT = test system: CIT
CLK1 = test system: CLK1
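Also: KINOMEscan kinase panel screen.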

SMILES | %Inh (CDC2L2) | %Inh (CDC2L5) | %Inh (CDK11) | %Inh (CDK2) | %Inh (CDK3) | %Inh (CDK4-cyclinD1) | %Inh (CDK4-cyclinD3) | %Inh (CDK4) | %Inh (CDK5) | %Inh (CDK7) | %Inh (CDK8) | %Inh (CDK9) | %Inh (CDKL1) | %Inh (CDKL2) | %Inh (CDKL3) | %Inh (CDKL5) | %Inh (CHEK1) | %Inh (CHEK2) | %Inh (CIT) | %Inh (CLK1)
OCCn1cc(-c2cnc3nnn(Cc4ccc5ncccc5c4)c3n2)cn1 | 0% | 0% | 0% | 0% | 5% | 0% | 0% | 0% | 0% | 15% | 0% | 8% | 0% | 0% | 10% | 0% | 0% | 6% | 0% | 16%
Cn1ccc2ncnc(Oc3ccc(NC(=O)Nc4cc(C(C)(C)C)on4)c(Cl)c3)c21 | 4% | 26% | 100% | 12% | 2% | 0% | 2% | 2% | 0% | 55% | 90.9% | 6% | 48% | 26% | 17% | 32% | 0% | 7% | 63% | 0%
NC(=O)c1ccc(-c2cc3ncnc(SCC(=O)O)c3s2)cc1 | 0% | 0% | 0% | 0% | 0% | 1% | 0% | 0% | 18% | 58% | 0% | 72% | 7% | 0% | 0% | 0% | 0% | 0% | 3% | 82%
FC(F)(F)c1cc(Br)cc(Nc2nccc(-c3cnn4ncccc34)n2)c1 [GW810578] | 7% | 0% | 0% | 39% | 73% | 16% | 52% | 8% | 37% | 98.9% | 2% | 97.8% | 47% | 96.2% | 97.4% | 95.3% | 0% | 17% | 6% | 99.2%
COc1cccc(CNC(=O)NC2CCN(c3ccnc(Nc4cc(OC)c(OC)c(OC)c4)n3)C2)c1 (centres unmarked) [GSK1379765] | 25% | 0% | 22% | 0% | 8% | 4% | 0% | 14% | 0% | 0% | 29% | 0% | 13% | 22% | 0% | 0% | 0% | 14% | 28% | 21%
Nc1nccc(-c2ccc3c(N)n[nH]c3c2)n1 [GSK1034945] | 4% | 0% | 37% | 0% | 13% | 0% | 0% | 1% | 0% | 0% | 13% | 2% | 10% | 18% | 30% | 0% | 0% | 58% | 54% | 98%
CCn1c(-c2nonc2N)nc2cncc(Br)c21 [SB-738004] | 13% | 18% | 14% | 1% | 3% | 43% | 0% | 36% | 0% | 48% | 50% | 4% | 2% | 0% | 0% | 0% | 0% | 41% | 0% | 22%
CC(C)c1nc(-c2cccc(NS(=O)(=O)c3ccccc3)c2)c(-c2ccnc(Nc3ccc4c(c3)CN(C)CC4)n2)s1 [GSK1649598] | 24% | 92.7% | 0% | 99.3% | 99.6% | 65% | 44% | 93.7% | 87% | 78% | 0% | 60% | 0% | 100% | 37% | 99% | 5% | 24% | 84% | 30%
CN(c1cccc(CNc2nc(Nc3ccc4c(c3)CC(=O)N4)ncc2C(F)(F)F)c1)S(C)(=O)=O | 7% | 0% | 0% | 6% | 22% | 22% | 0% | 0% | 31% | 53% | 0% | 6% | 44% | 55% | 7% | 0% | 0% | 0% | 30% | 63%
CCn1c(-c2nonc2N)nc2cncc(CNC3CCNCC3)c21.Cl [SB-747651] | 0% | 0% | 5% | 0% | 11% | 0% | 14% | 33% | 0% | 0% | 24% | 0% | 0% | 20% | 0% | 0% | 48% | 0% | 24% | 31%
COC(=O)Nc1nc2cc(Oc3ccc(NC(=O)Nc4cc(C(F)(F)F)ccc4Cl)cc3)ccc2[nH]1.Cl [GW697465] | 12% | 6% | 66% | 37% | 10% | 20% | 0% | 50% | 0% | 89% | 86% | 0% | 14% | 81% | 0% | 0% | 0% | 41% | 97.9% | 34%
Cl.Nc1n[nH]c2cc(-c3ccccn3)ccc12 [GSK2189892] | 23% | 0% | 2% | 0% | 0% | 0% | 0% | 0% | 0% | 0% | 13% | 7% | 4% | 24% | 0% | 0% | 18% | 0% | 25% | 23%
COc1cccc(C2=C(Nc3cccc(Cl)c3)C(=O)NC2=O)c1 [SB-341556] | 0% | 0% | 0% | 7% | 4% | 0% | 14% | 0% | 0% | 14% | 0% | 0% | 18% | 12% | 0% | 0% | 14% | 0% | 0% | 69%
Cl.Cl.NC[C@H](CC1CCCCC1)NC(=O)c1ccc(-c2ccnc3[nH]ccc23)s1 [GSK1581428] | 0% | 0% | 4% | 11% | 0% | 0% | 23% | 25% | 0% | 94.6% | 11% | 39% | 23% | 51% | 89% | 44% | 96.8% | 27% | 99% | 85%
Cc1cccc(-c2nc(Nc3ccncc3)c3sccc3n2)n1 [GW869641] | 0% | 11% | 8% | 3% | 0% | 0% | 24% | 23% | 14% | 44% | 8% | 11% | 22% | 0% | 15% | 31% | 0% | 0% | 96.6% | 4%
Cc1ccn2nc(-c3ccc(F)cc3)c(-c3ccncc3)c2c1.Cl [GW457859] | 24% | 0% | 1% | 0% | 2% | 18% | 0% | 50% | 0% | 47% | 12% | 0% | 23% | 28% | 0% | 0% | 0% | 43% | 100% | 22%
